Measured values published in PubChem BioAssay AID1117319 (Southern Research Institute, 2015).
Hit rate of the full screen: of about 260,000 compounds, about 1,500 (0.58%) were called active. Roughly 5% stayed inconclusive and do not appear here.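 How the source made its calls: active means inhibition above a set limit at one or more doses, reproduced on every date tested; inconclusive means results disagree between test dates, or hit never tested in dose response; inactive means the rest.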 Only a sample is shown. Potency and affinity values are given separately.

Biological target: Virion infectivity factor (Human immunodeficiency virus type 1 group M subtype B (isolate BH10)) + Virion infectivity factor (Human immunodeficiency virus type 1 group M subtype B (isolate BRU/LAI)) + Virion infectivity factor (Human immunodeficiency virus type 1 group M subtype B (isolate PCV12)) + Virion infectivity factor (Human immunodeficiency virus type 1 group M subtype B (isolate HXB2)) + DNA dC->dU-editing enzyme APOBEC-3G (Homo sapiens) (UniProt P69720+P69721+P69722+P69723+Q9HC16)
Assay: HIV-1 Vif–A3G interaction blockers – biochemical, TR-FRET, GST-Vif 1-94, biotin-A3G peptide, dose response retest, primary screen (AID 1117319);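 further: Vif residues 1-94 fused to GST binding biotinylated APOBEC3G peptide 110-148; 0% = full assay without inhibitor and 100% = GST in place of GST-Vif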
Settings: TR-FRET GST-Vif / biotin-A3G peptide binding; hits give high values

inhibition, inactive:
COc1ccc(NC(=O)Nc2cccs2)cn1 9.16%
Cc1cc(F)ccc1S(=O)(=O)Nc1ccccc1C(=O)Nc1ccccc1-c1nc2ccccc2[nH]1 16.7%
Cc1cc(F)ccc1S(=O)(=O)Nc1ccccc1C(=O)Nc1ncn[nH]1 -4.68%
COc1ccccc1NC(=O)C(C)OC(=O)CN1C(=O)C2CC=CCC2C1=O (configuration not stated) -6.25%
COc1ccc(CCN2CC(C(=O)N(C)CCn3nc(C)cc3C)CCC2=O)cc1 (configuration not stated) 6.02%
CCc1ccc(C(=O)O)cc1 0.16%
Cc1cc(C)n(Cc2ccc(C(=O)O)cc2)n1 -1.33%
Cc1ccc(-c2ccccc2)n1-c1cccc(C(=O)O)c1 0.87%
Cc1cc(C(=O)O)ccc1-n1c(C)cc(C=C2C(=O)c3ccccc3C2=O)c1C -10.7%
Cc1ccc(-c2ccccc2)n1-c1ccc(C(=O)O)cc1 -4.6%
Cc1cc(N)ccc1-n1c(C)ccc1C 15.6%
Cc1ccc(C)n1-c1ccc(C(=O)NN)cc1 -3.66%
Cc1ccc(C)n1-c1cccc(C(=O)Nc2ccccc2)c1 18.2%
Cc1cc(C)cc(NC(=O)CCNS(=O)(=O)c2ccc3c(c2)oc(=O)n3C)c1 17.7%
CC1CC(C)(C)NC(=S)N1CCCC(=O)Nc1ccc(Br)cc1 (configuration not stated) -9.53%
O=C(NC1CCCCC1)C12CC3CC(CC(Cl)(C3)C1)C2 9.37%
COc1ccc(O)c(CN2CC3CCC(CC3)C2)c1 4.35%
COc1ccc(N2CCN(C(=O)COC(=O)CNC(=O)c3ccccc3)CC2)cc1 3.12%
CC1(C)NC(=O)N(CC(=O)NNC(=O)c2ccccc2F)C1=O -5.82%
FC(F)(F)c1cnc(N2CCN(C(=S)NCc3ccccc3)CC2)c(Cl)c1 -5.24%
COc1cc2[nH]c3c(=O)n(N)c(=O)[nH]c3c2cc1OC -6%
O=[N+]([O-])c1ccccc1S(=O)(=O)NC1CCCCCCC1 8.73%
O=[N+]([O-])c1ccccc1S(=O)(=O)Nc1ncccn1 5.53%
CCN(C(=O)COC(=O)c1oc2ccc(OC)cc2c1C)C1CCCCC1 -5.77%
CC1CCCN(C(=O)NC(=O)c2ccc(Cl)cc2)C1 (configuration not stated) -0.86%
Cc1cc(C)cc(NC(=O)CCNS(=O)(=O)c2cc(Br)cnc2N)c1 -18.9%
Cc1ccc(NC(=O)CCNS(=O)(=O)c2cc(Br)cnc2N)cc1Cl 5.11%
